# Laboratory results: PubChem BioAssay (NCATS)
# Inconclusive results are not listed. A number with no mark means an inactive call. Calls of active or inactive are those of the source. Calls come from the whole dose curve; as a rule, active = well fitted inhibition curve with a large enough effect; inconclusive = small, poorly fitted or top-dose-only effect; inactive = no such curve, though single readings can be large or run the other way.
# Test: qHTS for Inhibitors of the Aldehyde Dehydrogenase Family (ALDH1A2, ALDH1A3, ALDH2, ALDH3A1) (AID 2061307); note: nearly all actives have a fitted effect of over 50% in size; for Potency: test system not described further here
# Settings: ALDH inhibition qHTS; series mostly up to 50.3 µM; activity change, negative = inhibition: at the top concentration
# % is set by controls: 0 for no effect and ±100 for the full control effect; potency is the fitted concentration of half-maximal effect.
SMILES,Potency,"activity change, negative = inhibition"
COC(=O)c1ccc(CNc2ncnc3ccccc23)cc1,0.708 µM (active),–
O=C(Nc1cccnc1)c1nccs1,–,-0.621%
COc1ccc(-n2c(C)c(C(=O)O)c3cc(O)ccc32)cc1,–,-1.76% [at 34.4 µM]
O=C(c1ccc2ccccc2c1)c1no[n+]([O-])c1C(=O)c1ccc2ccccc2c1,5.04 µM (active),–
COc1ccc2c(c1)C(C)(CCN(C)C)C(=O)N2C (stereo not given),–,13.2%
O=C(c1cc(-c2ccccc2Cl)nc2ccccc12)N1CCN(c2ccccc2O)CC1,–,-26.1%
O=C(Nc1cccc(C(F)(F)F)c1)c1ccccc1NCc1cccc(C(F)(F)F)c1,–,2.71%
O=C(Nc1cccc(S(=O)(=O)N2CCOCC2)c1)c1ccc(CN2CCc3ccccc3C2)cc1,3.98 µM (active),–
Cc1ccc(-c2ccccc2)n1-c1ccccc1C(=O)O,15.9 µM (active),–
C=CCOc1c(Cl)cc(CNc2ccc(N(C)C)cc2)cc1OC,0.449 µM (active),–
O=C(O)c1csc(-n2[nH]c(-c3cc(F)ccc3F)cc2=O)n1,–,-23.6%
O=C(Nc1cccc(Nc2ccccc2)c1)c1ccc(-c2cccc([N+](=O)[O-])c2)o1,1.27 µM (active),–
COc1cccc(N2CCN(c3ncnc4c3c(-c3ccccc3)cn4-c3cccc(C(F)(F)F)c3)CC2)c1,–,-20.3% [at 34.4 µM]
Cc1occc1C(=O)N1CCc2cc(-c3nc(NC(=O)Cc4ccc5c(c4)OCO5)sc3C)ccc21,7.08 µM (active),–
CCN1CCN(C(=S)c2ccc([N+](=O)[O-])cc2)CC1,–,-3.34%
COc1ccc(OC)c(NC(=O)c2cc3cccc(OC)c3oc2=O)c1,–,-20.3% [at 34.4 µM]
N#Cc1cccc(-c2ccc3nc(-c4ccccc4)cn3c2)c1,–,-1.96% [at 34.4 µM]
Cc1c(Cl)cccc1-n1c(CCC(=O)O)ccc1-c1cccs1,6.34 µM (active),–
CCOc1ccc(CNC(=O)c2cnc3c(C)cccn3c2=O)cc1,–,0.456% [at 34.4 µM]
CCOc1ccc(CCNC(=O)c2cc3occc3[nH]2)cc1OCC,–,-25.9%

SMILES,Potency,"activity change, negative = inhibition"
Cc1ccccc1C(=O)n1ccc2cc(-c3cccc(NC(=O)Cc4ccccc4)n3)cnc21,–,-20.7%
Cc1ccccc1CN1CCN(Cc2ccc3ccccc3n2)CC1CCO (stereo not given),3.18 µM (active),–
CCn1c(=O)cc(OCC(=O)N2CCN(c3cccc(Cl)c3)CC2)c2ccccc21,–,-10.8%
O=C(Nc1cccc(-c2ccc(N3CCOCC3)nn2)c1)Nc1ccccc1C(F)(F)F,–,-15.6% [at 34.4 µM]
Fc1cc(Cn2cnc3ccccc32)ccc1Cl,11.2 µM (active),–
Ic1ccc(CN2CCC(N(CCc3ccccc3)Cc3ccccc3)CC2)cc1,–,-21.7%
Cc1nnc(NCc2ccc(Cl)cc2)o1,8.96 µM (active),–
COc1ccc(-n2nnc(-c3nc(-c4cccs4)no3)c2N)cc1OC,–,-10.4% [at 34.4 µM]
Cc1c2c(=O)n(-c3ccccc3)[nH]c2cc(=O)n1Cc1ccccn1,–,-29%
Cn1cc2c(=O)n(-c3ccccc3)c(SCc3cccc(F)c3)nc2n1,–,-0.291% [at 34.4 µM]
NS(=O)(=O)c1ccc(Cc2cn(-c3nc(C(=O)O)cs3)c3cc(C(=O)N4CCOCC4)ccc23)cc1,–,-3.7%
O=C(O)c1ccc(-c2ccc3ncnc(NCc4cccs4)c3c2)o1,–,-23.2%
O=C(Nc1cccc(C(F)(F)F)c1)c1ccccc1NCc1ccccc1,–,-16%
OCCNc1nc(Nc2ccccc2O)nc(N2CCCC2)n1,–,-7.77%
N#Cc1ccsc1NC(=O)c1ccn(-c2ccccc2F)n1,1 µM (active),–
Cc1ccc2c(CC(=O)Nc3c(C(=O)c4ccc(F)cc4)oc4ccccc34)coc2c1C,–,-18.1% [at 34.4 µM]
O=C(O)c1cccc(Nc2ncnc3sccc23)c1,–,0% [at 34.4 µM]
CS(=O)Cc1cccc(C(=O)Nc2cccc3cccnc23)c1 (stereo not given),–,-12% [at 34.4 µM]
COc1c(F)cc2[nH]c(C(=O)O)cc2c1F,–,-12.3%
Nc1nc(NCc2ccccc2)c2ccccc2n1,10 µM (active),–
